Source: PubChem BioAssay
BAZ2B block: qHTS Assay for Inhibitors of BAZ2B. Bromodomain adjacent to zinc finger domain protein 2B (Homo sapiens), Q9UIF8. AlphaScreen BAZ2B-H3K14Ac peptide displacement. Potency, µM (top dose mostly 114 µM), for the others: at the highest dose activity change, negative = inhibition, most hits filed as inhibitors. actives 4.4% (n = 360,000). AID 504333, 2011; also: potency is read from the fitted curve at half-maximal effect; % is scaled to controls: 0 for no effect and ±100 for the full control effect; nearly all actives have a fitted effect of over 60% in size
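BAZ2B 50 nM plus b-H3(5-23)K14Ac 50 nM, PBS pH 7.4/0.01% Tween-20, 30 min RT; compound added (max 110 uM), 30 min RT; streptavidin donor/Ni-chelate acceptor beads 10 ug/mL final, 20 min dark; AlphaScreen read.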
HP1b chromo inh: HTS for Inhibitors of HP1-beta Chromodomain Interactions with Methylated Histone Tails; Chromobox protein homolog 1 (Homo sapiens), P83916; AlphaScreen HP1-beta / biotin-H3K9me3 peptide binding; Potency, µM (highest dose often 114 µM), inactives show at the top dose activity change, negative = inhibition, most hits filed as inhibitors; actives 0.56% (n = 390,000); also: potency is read from the fitted curve at half-maximal effect; nearly all actives have a fitted effect of over 70% in size
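AlphaScreen: HP1-beta (50 nM) preformed 30 min with biotin-H3(1-18)K9me3 peptide (50 nM) in PBS pH 7.4, 0.01% Tween-20. Compound added for 30 min at RT, then streptavidin donor/nickel chelate acceptor beads (10 ug/mL) for 30 min.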
Six1-Eya2 blk: qHTS Assay for Inhibitors of the Six1/Eya2 Interaction; Homeobox protein SIX1 (Homo sapiens) + Protein phosphatase EYA2 (Homo sapiens), …; AlphaScreen GST-Six1/His-Eya2 binding, biochemical; active compounds read low; activity change, % (test concentration not listed); actives 0.56% (n = 360,000); in the data active = activity change below about -65%; inconclusive = mostly about -30% to -63%; also: % is scaled to controls: 0 for no effect and ±100 for the full control effect
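AlphaScreen with GST-Six1 and His-Eya2 (5X mix: 250 nM and 500 nM), glutathione donor and nickel acceptor beads; buffer 50 mM Tris pH 8.0, 300 mM NaCl, 1 mM TCEP; 1 h at 37 C in the dark.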
G9a block: qHTS Assay for Inhibitors of Histone Lysine Methyltransferase G9a; G9a H3K9 monomethylation, AlphaScreen, 2 h; Potency, µM (titrated, usually from 102 µM), without a hit: at the top dose activity, negative = inhibition, actives largely listed as inhibitors; actives 8.8% (n = 350,000); also: potency is read from the fitted curve at half-maximal effect; % is scaled to controls: 0 for no effect and ±100 for the full control effect; nearly all actives have a fitted effect of over 75% in size
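Using a bead-based AlphaScreen, monomethylated H3K9 product from 2 h room-temperature reactions (G9a 20 nM, peptide 500 nM, SAM 20 uM) was detected with 0.5 ug/mL rabbit anti-H3K9me1 antibody.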
JMJD2A Tudor: qHTS Assay for Inhibitors of JMJD2A-Tudor Domain; actives 4.4% (n = 390,000); Lysine-specific demethylase 4A (Homo sapiens), O75164; AlphaScreen JMJD2A-Tudor / H3K4me3 peptide binding; Potency, µM (titrated, usually from 114 µM), for the others: top-dose activity change, negative = inhibition, hits mostly inhibitors; also: potency is read from the fitted curve at half-maximal effect; % is scaled to controls: 0 for no effect and ±100 for the full control effect; nearly all actives have a fitted effect of over 50% in size
CtBP-E1A inh: qHTS Assay for Inhibitors of the CtBP/E1A Interaction | AlphaScreen GST-E1A/His-CtBP binding, 1536-well; active compounds read low | actives 0.49% (n = 340,000) | activity change, % (test concentration not listed) | CtBP / adenovirus E1A interaction (AlphaScreen); in the data active = activity change below about -65%; inconclusive = mostly about -30% to -63%; also: % is scaled to controls: 0 for no effect and ±100 for the full control effect
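Steps: dispense buffer (Tris pH 8.0, NaCl 300 mM, TCEP 1 mM, BSA, Tween 20); add 5X protein mix (GST-E1A, His-CtBP, 125 nM each); pin 23 nL compound; 2 h at 37 °C, dark; add 5X beads (50 ug/mL); 1 h; read.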
Starred values were filed as active, the others as inactive; ? = inconclusive; nt = not tested or not shown; ! = a repeat was not active; [ ] = dose if it differs, or a comment. Sampled rows, rich in hits. Any-hit rate of the full collection: about 10%. Unless noted, calls follow the shape of the dose curve; as a rule, active = well fitted inhibition curve with a large enough effect; inconclusive = small, poorly fitted or top-dose-only effect; inactive = no such curve, though single readings can be large or run the other way.

SMILES	BAZ2B block	HP1b chromo inh	Six1-Eya2 blk	G9a block	JMJD2A Tudor	CtBP-E1A inh
CCN(CC)c1ccc(/C=C2\C(=O)NC(=S)N(C)C2=O)o1	?	-8.2%	-0.7	12.0%[12.7 µM]	-26.4%	2.4
NC(Cc1ccc(F)cc1)c1csc(Nc2ncccn2)n1 (centres undefined)	nt	nt	?	nt	nt	-68.3*
COc1cc(/C=N/Nc2ccc(S(N)(=O)=O)cc2)cc(OC)c1OC	-16.3%	?	?	-36.1%	?	-1.7
CN1C(=O)C(Cc2ccsc2)C(=O)N(C)C1=O	-30.9%	64.4%	2.7	11.2µM*	-10.4%	-1.4
CCOC(=O)/C=C(C)/C=C/CC(C)CCCC(C)C (centres undefined)	nt	nt	nt	2.2%[12.7 µM]	nt	nt
C=CCN1CC[C@]23c4c5ccc(O)c4O[C@@H]2/C(=N/N=C2\CC[C@@]4(O)C6Cc7ccc(O)c8c7[C@@]4(CCN6CC=C)[C@@H]2O8)CC[C@@]3(O)C1C5	nt	nt	nt	12.6µM*!	nt	nt
CSC(=Nc1ccccc1)c1c(O)n(C)c(=O)n(C)c1=O	8.3%	45.7%	-1.5	?	-26.3%	1.6
CN[C@@H](C)[C@H]1CC[C@@H](N)[C@@H](O[C@@H]2[C@@H](O)[C@@H](O[C@H]3OC[C@@](C)(O)[C@@H](NC)[C@@H]3O)[C@H](N)C[C@@H]2N)O1 (tested in a mixture with another compound)	nt	nt	nt	30.7%[21.5 µM]	nt	nt
NC1=C(Br)C(=O)c2ccccc2C1=O	?	-9.9%	-22.8	50.1µM*	-35.5%	?
NC(Cc1ccc(N(CCCl)CCCl)cc1)C(=O)O (centres undefined)	nt	nt	nt	10.6µM*!	nt	nt
COc1ccccc1N1CCN(Cc2ccc(Br)cc2)CC1	?	20.9%	-1.4	?	-32.9%	nt
NCCc1cccc(O)c1	nt	nt	nt	35.2%[59 µM]	nt	nt
Cc1cccc(N2C(=O)NC(=O)/C(=C\c3cnc(-c4ccccc4)nc3)C2=O)c1	-3.1%	11.3%	-3.9	7.08µM*	?	18.5
O=C(NCc1ccccc1)c1cccc(Nc2nc3ccccc3n3nnnc23)c1	-15.5%	?	nt	4.6%[59 µM]	-27.4%	nt
CCN(CC)c1ccc(/C=C2/C(=O)NC(=O)N(Cc3ccco3)C2=O)cc1	39.8µM*	-14.3%	-1.5	?	?	5.4
C=C/C(=C/C(=O)C[C@H](C)C[C@@H](C)CC[C@H](O)[C@H](C)C(=O)C[C@@H](O)[C@H](C)[C@@H](C)OC(=O)C[C@@H](O)C1=C(C)C(=O)OC1=O)CC	nt	nt	nt	-42.2%[2.33 µM]	nt	nt
COc1ccc(C(CNC(=O)Cc2ccc(Cl)c(Cl)c2)N2CCCCC2)cc1 (centres undefined)	-19.9%	20.4%	-3.6	2.2%	-6.9%	-3.2
O=C(Nc1ccc2nc(-c3cccs3)c(-c3cccs3)nc2c1)N1CCCCC1	nt	56.9%	nt	nt	13.5%	nt
Cc1cc2oc(=O)cc(-c3ccccc3)c2c(C)c1-c1ccc(CO)cc1	nt	32.9%	-9.3	?	-13.7%	1.0
CC[C@H]1CN2CCc3cc(OC)c(OC)cc3C2C[C@@H]1C[C@H]1NCCc2cc(OC)c(OC)cc21 (some centres undefined)	9.1%	22.4%	-8.9	-4.0%[59 µM]	-12.9%	-5.2
O=C(O)C1C2CCC(O2)C1C(=O)Nc1ccc(Cl)cc1 (centres undefined)	?	25.3%	-4.5	12.7%[59 µM]	-8.4%	9.1
CCC1(C)CC(C(N)=S)CCO1 (centres undefined)	?	?	-2.2	-138.5%[12.7 µM]	56.2µM*	3.1
COc1ccccc1CCNCc1cc2c(cc1[N+](=O)[O-])OCO2	50.1µM*	-54.7%	-5.9	25.1µM*	3.55µM*	-11.7
